These results are taken from article PMC5540273 (PLoS ONE, 2017).

Holding throughout (details): concentration: 1 μM, replicates: in singlicate; n = 1
In assay [1] the test system is CSNK1G1.
The test system of assay [2] is CSNK1G2.
In assay [3] the test system is CSNK1G3.
Assay [4] deals with CSNK2A1.
The subject of assay [5] is CSNK2A2.
For assay [6], the system named is T1, CTK.
T1 construct: gene MATK

Assay [7] has as its system DAPK1.
The test system of assay [8] is DAPK2.
Assay [9] relates to DAPK3.
Assay [10] concerns T2, DCAMKL1.
T2 construct: gene DCLK1

Assay [11] relates to T3, DCAMKL2.
T3 construct: gene DCLK2

For assay [12], the system named is T4, DCAMKL3.
T4 construct: gene DCLK3

The test system of assay [13] is DDR1.
For assay [14], the system named is DDR2.
Assay [15] concerns T5, DLK.
T5 construct: gene MAP3K12

For assay [16], the system named is T6, DMPK2.
T6 construct: gene CDC42BPG

Assay [17] has as its system DMPK.
The subject of assay [18] is T7, DRAK1.
T7 construct: gene STK17A

The test system of assay [19] is T8, DRAK2.
T8 construct: gene STK17B

Assay [20] concerns DYRK1A.
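Note: KINOMEscan kinase panel screen.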

As to `Cc1cc(-c2ccnc(Nc3cccc(C#N)c3)n2)cc(C)c1O` [GSK1440913], the “%Inh” value turned out to be 17% in assay [1]; 12% in assay [2]; 55% in [3]; 40% in assay [4]; 46% in assay [5]; 4% in assay [6]. The “%Inh” value in assay [7] is 20%; in assay [8], 9%; in assay [9] it was 5%; in [10], 8%; in assay [11], 10%; in [12], 61%. In addition, the “%Inh” value came to 0% in [13]; 23% in [14]; 46% in assay [15]; 22% in assay [16]; 0% in [17]; 96.8% in assay [18]. Besides, the “%Inh” value in assay [19] is listed as 45%; in [20] it was 46%.

With `CCNC(=O)/C=C/c1n[nH]c2cc(Sc3ccccc3C(=O)NC)ccc12`, the “%Inh” value stood at 13% in assay [1]; 0% in assay [2]; 13% in assay [3]; 24% in [4]; 0% in assay [5]; 6% in assay [6]. Besides, the “%Inh” value in assay [7] is recorded as 13%; in assay [8], 8%; in assay [9], 15%; in [10] it was 0%; in assay [11] it was 11%; in assay [12] it was 30%. The “%Inh” value amounted to 0% in assay [13]; 0% in [14]; 9% in [15]; 3% in assay [16]; 3% in assay [17]; 49% in assay [18]. The “%Inh” value stood at 0% in assay [19] and 21% in assay [20].

In the case of `COc1cccc(NC(=O)NCCNc2ccnc(Nc3ccc(F)cc3)n2)c1` [GSK1379879], the “%Inh” value in assay [1] worked out at 0%; in assay [2], 0%; in assay [3] it was 23%; in [4] it was 0%; in assay [5], 7%; in assay [6], 0%. Further, the “%Inh” value was 0% in [7]; 0% in [8]; 17% in [9]; 9% in [10]; 0% in assay [11]; 0% in assay [12]. The “%Inh” value in assay [13] was 7%; in assay [14], 1%; in [15], 21%; in assay [16] it was 0%; in [17], 0%; in assay [18], 0%. Further, the figures for the “%Inh” value in assay [19] and in assay [20] were 31% and 10%, respectively.

Regarding `N#Cc1cnc2cc(-c3cnc(CNCCN4CCOCC4)s3)ccc2c1Nc1ccc(Oc2ccccc2)cc1` [GW664114], the “%Inh” value in [1] is reported as 19%; in assay [2] it was 0%; in assay [3] it was 25%; in assay [4], 0%; in assay [5] it was 5%; in [6] it was 26%. Besides, the “%Inh” value in assay [7] is 26%; in assay [8], 0%; in assay [9] it was 2%; in [10] it was 19%; in [11], 0%; in assay [12], 0%. In addition, the “%Inh” value in assay [13] was 21%; in [14], 11%; in [15] it was 91.2%; in assay [16], 0%; in assay [17], 0%; in assay [18] it was 2%. Moreover, the “%Inh” value in assay [19] is 0%; in assay [20], 38%.

`COc1cc(Nc2ccnc3cc(-c4ccncc4)ccc23)cc(OC)c1OC.Cl` [GW494610]: the “%Inh” value is 0% in [1]; 0% in assay [2]; 7% in assay [3]; 7% in [4]; 0% in [5]; 0% in assay [6]. Moreover, the “%Inh” value was found to be 0% in [7]; 0% in assay [8]; 9% in assay [9]; 0% in [10]; 0% in assay [11]; 0% in assay [12]. Besides, the “%Inh” value in assay [13] came out at 57%; in [14] it was 81%; in assay [15], 47%; in assay [16], 46%; in [17], 0%; in assay [18], 0%. The “%Inh” value is reported as 0% in assay [19] and 12% in assay [20].

On to `CC(C)NCC(Cc1ccccc1)NC(=O)c1cc(Br)c(-c2ccnc3[nH]ccc23)s1.Cl.Cl` (stereo not drawn) [GSK1383281], for which the “%Inh” value in [1] came out at 13%; in assay [2], 14%; in [3] it was 29%; in assay [4], 59%; in assay [5], 46%; in [6] it was 0%. In addition, the “%Inh” value in assay [7] is 18%; in assay [8], 0%; in assay [9] it was 37%; in [10] it was 34%; in [11], 0%; in [12] it was 54%. For the same molecule, the “%Inh” value in assay [13] came out at 0%; in assay [14], 13%; in assay [15], 24%; in assay [16] it was 50%; in assay [17], 32%; in assay [18], 0%. In addition, the “%Inh” value in [19] is 4%; in [20], 17%.

Consider `Cl.Cl.NC(CNC(=O)c1cc(Br)c(-c2ccnc3[nH]ccc23)s1)c1ccccc1` (stereo not drawn) [GSK1322949], for which the “%Inh” value was determined as 30% in assay [1]; 59% in assay [2]; 60% in assay [3]; 90% in assay [4]; 84% in [5]; 0% in assay [6]. Moreover, the “%Inh” value stood at 41% in [7]; 31% in assay [8]; 54% in assay [9]; 37% in [10]; 18% in assay [11]; 0% in assay [12]. The “%Inh” value is listed as 0% in assay [13]; 29% in [14]; 43% in [15]; 59% in [16]; 72% in assay [17]; 93.8% in assay [18]. Moreover, the “%Inh” value in assay [19] came to 4%; in [20] it was 84%.

With `CN(c1ccc(NC(=O)Nc2cccc(Cl)c2)cc1)c1ccnc(N)n1.Cl` [GW830707], the “%Inh” value in assay [1] was 12%; in assay [2], 0%; in [3], 0%; in assay [4], 0%; in assay [5] it was 0%; in [6] it was 13%. The “%Inh” value in assay [7] is given as 0%; in [8], 0%; in assay [9], 0%; in assay [10], 0%; in [11] it was 0%; in assay [12], 4%. Besides, the “%Inh” value in [13] is on record as 97.7%; in assay [14], 99.3%; in assay [15] it was 0%; in [16], 0%; in [17], 4%; in [18], 0%. The entries for the “%Inh” value in [19] and in [20] were 17% and 0%, respectively.

Consider `Cn1cc(-c2ccc3c(c2)CCN3C(=O)Cc2cc(F)cc(F)c2F)c2c(N)ncnc21` [GSK2634140], for which the “%Inh” value in [1] is on record as 23%; in [2], 8%; in [3], 18%; in [4] it was 12%; in assay [5], 0%; in assay [6], 0%. Moreover, the “%Inh” value in assay [7], in assay [8], in assay [9], in [10], in assay [11] and in assay [12] was 0% each time. Besides, the “%Inh” value in assay [13] is reported as 72%; in [14] it was 27%; in [15], 31%; in [16], 56%; in [17], 0%; in assay [18], 0%. In addition, the “%Inh” value in [19] is 0%; in assay [20] it was 16%.
